A549 tox: A549 cytotoxicity, counter-screen for Nrf2 inhibitors; Potency, µM (top dose mostly 46 µM), for inactives: at the highest dose activity change, negative = cytotoxicity, actives largely listed as inhibitors; A549 ARE-Fluc cells, CellTiter-Fluor viability, 18-24 h; AID 504648; 390,000 tested, 0.16% active; also: % is scaled to controls: 0 for no effect and ±100 for the full control effect
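Cytotoxicity counterscreen: CellTiter-Fluor fluorescence was measured in A549 ARE_Fluc cells after 18-24 h of compound exposure in a concentration series. The subsequent BugLite luminescent read reports ARE-luciferase activity.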
Nrf2 activator: activators of Nrf2 (ARE) signaling; 410,000 tested, 0.31% active; Potency, µM (series often up to 46.1 µM), without a hit: top-dose activation, usual class: activators; AID 624171; AREc32 ARE-luciferase reporter (MCF7-derived line), luminescence, 24 h; also: % of control where 0% means no effect; nearly all actives have a fitted effect of over 65% in size
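ARE activation measured as luciferase luminescence (Steady-Glo, 30 min RT) in AREc32_Fluc cells after 24 hr compound exposure at 37 deg C, 5% CO2; cells seeded overnight at 1000/well in OPTI-MEM, 5% FBS.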
ELG1 repair inh: ELG1-dependent DNA repair inhibition; HEK293T ELG1-luciferase reporter, luminescence, 16 h; DNA damage induced by 5-fluorouridine; 330,000 tested, 2.3% active; Potency, µM (top dose mostly 46.1 µM), for the others: at the highest dose activity change, negative = inhibition, actives largely listed as inhibitors; also: % is scaled to controls: 0 for no effect and ±100 for the full control effect; nearly all actives have a fitted effect of over 55% in size
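HEK293T cells expressing luciferase-tagged ELG1 (2,000/well) received 5-Fluorouridine plus compound or DMSO for 16 hr at 37 °C. Luciferase was read by ONE-Glo luminescence after 30 min at room temperature.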
Nrf2 block: inhibitors of Nrf2 signaling; Potency, µM (highest dose often 46 µM), without a hit: at the highest dose activity change, negative = inhibition, hits mostly inhibitors; A549 ARE-Fluc reporter, luciferase luminescence, 18-24 h; 360,000 tested, 2.1% active; also: % is scaled to controls: 0 for no effect and ±100 for the full control effect; nearly all actives have a fitted effect of over 60% in size
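A549 ARE_Fluc cells (5000/well, 5% FBS OPTI-MEM) pre-incubated 2 h, then treated with compounds 18-24 h at 37C/5% CO2 in concentration-response. CellTiter-Fluor viability read first; BugLite luciferase luminescence after 15 min at room temperature gives Nrf2 activity.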
An asterisk follows results filed as active; ? = inconclusive; . = no result given; [ ] = remark or other dose. A selection: hits, their analogues and other compounds. The true share with any hit is near 3.7%. Calls follow the shape of the dose curve; as a rule, active = well fitted curve in the direction sought with a large enough effect; inconclusive = small, poorly fitted or top-dose-only effect, or another doubt; inactive = no such curve, though single readings can be large; an effect the other way counts as inactive or inconclusive. Potency is read from the fitted curve at half-maximal effect.

SMILES	A549 tox	Nrf2 activator	ELG1 repair inh	Nrf2 block
O=C(Nc1cccc(OCC(=O)N2CCOCC2)c1)c1cccc([N+](=O)[O-])c1	-3.0%	0.0%	?	-13.9%
O=[N+]([O-])c1ccccc1CN1CCN(S(=O)(=O)c2ccccc2)CC1	-4.6%	0.5%	.	16.4µM*
COc1ccc(N(CC(=O)NCc2ccc3c(c2)OCO3)S(=O)(=O)c2ccc(O)c(C(=O)O)c2)cc1	5.3%	0.2%	.	6.2%
Cc1nc2cc(-c3ccccc3)nn2c(C)c1CCC(=O)N1CCN(c2ccccn2)CC1	.	.	8.2%	.
COc1cccc(C(=O)NCC(=O)OCc2cc(=O)n3nc(C)sc3n2)c1	4.1%	-0.3%	.	?
CC1Cc2cc(S(=O)(=O)NCc3ccccc3)ccc2N1C(=O)C1CC1 (stereo not given)	2.0%	0.2%	-4.5%	?
Cc1ccc(Cn2nc(C)c(C(=O)NCC(c3cccs3)N3CCOCC3)c2Cl)cc1 (stereo not given)	-0.2%	-0.2%	5.62µM*	-6.8%
CCN(Cc1ccccc1)C(=O)Cn1c(=O)cc(C)c2c(C)nn(-c3cccc(F)c3)c21	-21.7%	-0.8%	.	20.6µM*
CC(=O)NC(c1cc(Cl)c2cccnc2c1O)C(C)C (stereo not given)	-12.0%	-0.3%	-24.6%	20.6µM*
C[n+]1ccc(C(=O)Nc2ccccc2Cl)cc1	0.5%	0.2%	13.1%	-31.2%
CCN(c1ccccc1)S(=O)(=O)c1cc(C(=O)Nc2cccc(Cl)c2)ccc1F	?	0.1%	23.1µM*	?
COc1ccc(C(=O)Nc2ccc3c(c2)C(=O)N(C)C3=O)cc1OC	6.4%	4.4%	14.5%	?
O=C(NC(=S)Nc1cccc2cccnc12)c1cccs1	-3.0%	8.91µM*	15.8%	6.3%
O=c1oc2ccccc2c(NC2CCCCC2)c1NS(=O)(=O)c1ccc(F)cc1	-5.7%	0.7%	-4.5%	?
CN(C)S(=O)(=O)c1cccc(NC(=O)c2cncc(Br)c2)c1	2.4%	2.5%	-18.8%	-4.5%
CC(C)(C)OC(=O)NCCCC[C@H](NC(=O)c1nc[nH]c1C(=O)N1CCN(c2ccccc2)CC1)C(=O)OC(C)(C)C	0.4%	5.3%	20.6µM*	-10.2%
CCc1ccc(-c2nc(CN3CCC(C(=O)NCCN(CC)c4ccccc4)CC3)c(C)o2)cc1	?	0.5%	20.6µM*	15.4%
Cc1cc(NC(=O)c2cccc(S(=O)(=O)N(C)C)c2)n(-c2ccccn2)n1	-12.0%	0.1%	?	25.9µM*
CC(=O)Nc1ccc(S(=O)(=O)N2CC3(C)CC2CC(C)(C)C3)cc1 (stereo not given)	-5.7%	0.6%	3.7%	-0.2%
O=S(=O)(c1cccs1)N1CCCCC1	.	-0.7%	.	.
Cc1cc(F)ccc1S(=O)(=O)Nc1ccccc1C(=O)Nc1ccccc1N1CCOCC1	-2.1%	-0.1%	-20.6%	20.6µM*
CCN(CC)C(=O)N1CCN(C)CC1	16.4%	0.1%	.	13µM*
O=C(NNC(=S)NC(=O)c1ccccc1Cl)c1cccc([N+](=O)[O-])c1	-5.0%	-1.0%	-19.1%	-22.2%
COc1ccccc1NC(=O)CSCC(=O)N1c2ccccc2CCc2ccccc21	?	2.3%	?	18.4µM*
Cc1ccc(OC(C)C(=O)N2CC(=O)Nc3ccccc32)cc1 (stereo not given)	0.6%	0.3%	18.3µM*	?
SMILES	A549 tox	Nrf2 activator	ELG1 repair inh	Nrf2 block
O=C1C=C(Nc2ccccc2)c2ccccc2C1=O	?	-2.0%	9.2µM*	20.6µM*
COc1ccc(OC)c(C2CC(=O)Nc3c2c(=O)[nH]c2nc4ccccc4n32)c1 (stereo not given)	2.9%	-0.3%	.	10.5%
CC(=O)N1CCN(c2ccc(NC(=O)c3ccc([N+](=O)[O-])o3)cc2Cl)CC1	?	?	18.3µM*	?
Cc1ccc(OCCC(=O)N(CC(=O)Nc2ccccc2C(F)(F)F)Cc2ccco2)cc1	0.1%	-0.3%	?	-14.0%
COCCNC(=O)c1ccc(C(=O)C(=O)c2ccccc2)cc1	0.1%	-0.5%	-0.7%	4.1%
CCN(CC)S(=O)(=O)c1ccc(C)c(NC(=O)CN2CCN(Cc3ccccc3)CC2)c1	-12.6%	0.3%	-12.4%	-24.6%
O=C(Nc1ccc(-c2csc(Nc3cccc(C(F)(F)F)c3)n2)cc1)c1ccccc1	-15.8%	-1.4%	11.6µM*	?
Cc1cc(C)cc(NC(=O)COC(=O)CC2CCCC2)c1	8.4%	0.8%	1.9%	0.1%
CC1CCc2c(cc(-c3ccccc3)n2-c2ccc(C(=O)NC(C)C)cc2)C1 (stereo not given)	?	2.82µM*	.	?
CS(=O)(=O)c1nc(S(=O)(=O)c2ccc(Cl)cc2)c(N2CCC3(CC2)OCCO3)s1	-3.7%	10µM*	3.5%	?
CC(C)[C@H](NC(=O)C1CC(=O)N(c2ccc3c(c2)OCO3)C1)C(=O)NC1CCCC1 (stereo not given in full)	-9.6%	0.3%	-4.3%	?
Oc1ccc(N=Nc2ccc3c(c2)OCCO3)c2ncccc12	?	11.2%	0.0%	18.4µM*
COc1cccc(C(=O)Nc2ccc(NC(C)=O)cc2)c1	-12.4%	0.1%	?	24.1%
O=C(Nc1ccccc1Cl)c1cc2ccccc2o/c1=N\O	-5.2%	1.26µM*	?	?
Cc1ccc(-n2nc(C)c(C(=O)NCCCN3CCN(c4ccccc4F)CC3)c2-n2cccc2)cc1	?	-2.7%	.	?
CCN=C1S/C(=C\c2ccc(N3CCOCC3)cc2C)C(=O)N1CC	1.7%	-0.4%	5.8µM*	2.8%
COc1ccc(Cl)cc1NC(=O)CN1c2ccccc2CC1C (stereo not given)	-2.3%	1.6%	?	?
Cc1ccc(CNC(=O)CN2C(=O)C3CCCCN3c3ccc(C(=O)N(C)C)cc32)cc1 (stereo not given)	3.1%	-0.3%	.	.
CCCN1CCCc2cc(CN)ccc21	0.4%[1.84 µM]	2.4%	?	9.2µM*
CCn1nnc2cc(C(=O)Nc3ccc(C)c(Cl)c3)ccc21	-3.7%	-0.3%	.	?
CCOc1ccccc1N(CC(=O)Nc1ccc(OC)cc1OC)S(=O)(=O)c1ccccc1	-0.2%	2.5%	16.4µM*	3.4%
C(C#CCCCCCCCCC[n+]1ccccc1)#CCCCCCCCCC[n+]1ccccc1	?	-1.8%	18.3µM*	11.6µM*
Cc1cc(C(=O)N2CCCC2(C)C(=O)NCC(C)C)nn1C(C)(C)C (stereo not given)	.	-0.2%	.	.
CCCCCCc1cc2cc(-c3nnc(-c4ccccc4O)o3)c(=O)oc2cc1O	13.7%	-0.5%	?	9.4%
O=C(OCc1cccc(C(F)(F)F)c1)c1cc(S(=O)(=O)N2CCOCC2)ccc1F	2.9%	0.3%	29.3%	4.7%
Cc1nc(Nc2ccc(C(=O)O)cc2)nc(Nc2ccc(C(=O)O)cc2)c1[N+](=O)[O-]	-21.2%	0.0%	4.7%	?
CCCN1C/C(=C/c2ccc3c(c2)OCO3)C(=O)/C(=C/c2ccc3c(c2)OCO3)C1	-1.5%	2.4%	23.1µM*	-27.3%
COCCOC(=O)c1c(NC(=O)CN2CCOCC2)sc(C(N)=O)c1C	-6.9%	0.3%	-6.9%	8.7%
Cc1cccc2cc(CN(CC3CCCO3)C(=S)NCc3ccco3)c(=O)[nH]c12 (stereo not given)	-5.1%	-0.3%	18.4µM*	-24.5%
